# Assay results taken from PubChem BioAssay (NCATS).
# Inconclusive results are not listed. A number with no mark means an inactive call. Active and inactive are the calls of the source. Calls come from the whole dose curve; as a rule, active = well fitted inhibition curve with a large enough effect; inconclusive = small, poorly fitted or top-dose-only effect; inactive = flat fitted curve, though single readings scatter.
# Tested on: P94_40
# Assay: qHTS profiling for inhibitors of Plasmodium falciparum proliferation (AID 504749); note: nearly all actives have a fitted effect of over 60% in size;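 for activity, negative = inhibition: 0% = DMSO vehicle and full inhibition = artemisinin control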
# Conditions: P. falciparum in erythrocytes, SYBR Green DNA, 72 h; series mostly up to 28.7 µM; activity, negative = inhibition: at the top concentration
# How it was run: (§1)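 Quantitative HTS: compounds pinned into medium, infected erythrocytes added (0.3% parasitemia, 2.5% hematocrit), 72 h culture at 37 C under 5% CO2. Saponin/Triton lysis with SYBR Green I, overnight RT, then fluorescence read.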
# Potency is the fitted concentration of half-maximal effect.
Structure (SMILES),"activity, negative = inhibition",Potency
O=[N+]([O-])c1ccccc1,14.6%,
O=C1CC[C@@]2(O)C3Cc4ccc(O)c5c4C2(CCN3CC2CC2)[C@H]1O5 (stereo partly specified),13.9%,
O=C/C=C/c1ccccc1,6.61%,
CCNC(C)Cc1cccc(C(F)(F)F)c1 (stereo unspecified),3.98%,
c1csc(C2(N3CCCCC3)CCCCC2)c1,-2.25%,
CCN(CC)C(=O)/C(Cl)=C(\C)OP(=O)(OC)OC,11.7%,
c1ccc(C2(N3CCCC3)CCCCC2)cc1,12.7%,
CCC1(CC)C(=O)NC(=O)N(C)C1=O,-6.15%,
c1cc2c(c(NC3=NCCN3)c1)CCCC2,8.8%,
CCC1C(C)=NN=C(c2ccc(OC)c(OC)c2)c2cc(OC)c(OC)cc21 (stereo unspecified),-26.7%,
CCC(=O)O[C@@](Cc1ccccc1)(c1ccccc1)[C@@H](C)CN(C)C,-29.9% [at 12.8 µM],
N#CC(C#N)=Cc1cc(O)c(O)c(O)c1,,11.2 µM (active)
C=CCC1(C(C)CCC)C(=O)N=C(S)NC1=O (stereo unspecified),4.17%,
Oc1cccc[c]1[Hg][Cl],,5.01 µM (active)
ClC1C(Cl)C(Cl)C(Cl)C(Cl)C1Cl (stereo unspecified),10.8%,
CCC1(c2ccccc2)C(=O)NC(=O)N(C)C1=O (stereo unspecified),10.6%,
CCCCCCCCCC(=O)O[C@H]1CC[C@H]2[C@@H]3CCC4=CC(=O)CC[C@]4(C)[C@H]3CC[C@]12C,7.82%,
CCC1(c2ccccc2)C(=O)NC(=O)N(C(=O)c2ccccc2)C1=O (stereo unspecified),6.36%,
COc1ccc2c(c1OC)C(=O)OC2C1c2cc3c(cc2CCN1C)OCO3 (stereo unspecified),2.99%,
C=CCN=C=S,14.1%,
OC(c1ccccc1)(c1ccccc1)C1CN2CCC1CC2 (stereo unspecified),-17.5%,
CCOc1ccc2c3c1O[C@H]1[C@@H](O)C=C[C@H]4[C@@H](C2)N(C)CC[C@@]341,-6.32%,
Cc1sc2ccccc2c1CC1=NCCN1,-8.51%,
O=C1CN=C(c2ccccc2)c2cc(Cl)ccc2N1CC1CC1,-17.5%,
CC(C)Nc1ccc(Nc2ccccc2)cc1,,8.91 µM (active)
c1ccc2cc(CC3=NCCN3)ccc2c1,-2.47%,
CCCN1CCCC2Cc3[nH]ncc3CC21 (stereo unspecified),8.47%,
Oc1cc(Cl)c(Cl)cc1Cl,4.12%,

# Tested on: PAD
# Assay: as above
# Conditions: P. falciparum in erythrocytes, SYBR Green DNA, 72 h; series mostly up to 28.7 µM; activity, negative = inhibition: at the top concentration
# How it was run: as §1
Structure (SMILES),"activity, negative = inhibition",Potency
O=[N+]([O-])c1ccccc1,7.71%,
O=C1CC[C@@]2(O)C3Cc4ccc(O)c5c4C2(CCN3CC2CC2)[C@H]1O5 (stereo partly specified),11.4%,
O=C/C=C/c1ccccc1,0.624%,
CCNC(C)Cc1cccc(C(F)(F)F)c1 (stereo unspecified),0.0783%,
CC1CCC(C(C)C)C(OC(=O)c2ccccc2N)C1 (stereo unspecified),-29.3%,
CCOP(=O)(OCC)O/C(=C/Cl)c1ccc(Cl)cc1Cl,-12%,
c1csc(C2(N3CCCCC3)CCCCC2)c1,0.659%,
CCN(CC)C(=O)/C(Cl)=C(\C)OP(=O)(OC)OC,13.6%,
[Cl-].[Cl-].[Hg+2],,7.08 µM (active)
CCC1(CC)C(=O)NC(=O)N(C)C1=O,11.7%,
c1cc2c(c(NC3=NCCN3)c1)CCCC2,-11.5%,
CCC1C(C)=NN=C(c2ccc(OC)c(OC)c2)c2cc(OC)c(OC)cc21 (stereo unspecified),-28.6%,
CCC(=O)O[C@@](Cc1ccccc1)(c1ccccc1)[C@@H](C)CN(C)C,-22.4% [at 12.8 µM],
N#CC(C#N)=Cc1cc(O)c(O)c(O)c1,,7.08 µM (active)
C=CCC1(C(C)CCC)C(=O)N=C(S)NC1=O (stereo unspecified),17.8%,
F/C(COc1ccc2c(c1)[nH]c1ccccc12)=C1/CN2CCC1CC2,,8.91 µM (active)

Structure (SMILES),"activity, negative = inhibition",Potency
Oc1cccc[c]1[Hg][Cl],,5.62 µM (active)
C[C@H]1CCC[C@H](O)CCCCCc2cc(O)cc(O)c2C(=O)O1,-19.1%,
ClC1C(Cl)C(Cl)C(Cl)C(Cl)C1Cl (stereo unspecified),-2.21%,
CCCCCCCCCC(=O)O[C@H]1CC[C@H]2[C@@H]3CCC4=CC(=O)CC[C@]4(C)[C@H]3CC[C@]12C,18.1%,
CCC1(c2ccccc2)C(=O)NC(=O)N(C(=O)c2ccccc2)C1=O (stereo unspecified),-1.61%,
COc1ccc2c(c1OC)C(=O)OC2C1c2cc3c(cc2CCN1C)OCO3 (stereo unspecified),10.6%,
C=CCN=C=S,13%,
CCOc1ccc2c3c1O[C@H]1[C@@H](O)C=C[C@H]4[C@@H](C2)N(C)CC[C@@]341,-19.4%,
Cc1sc2ccccc2c1CC1=NCCN1,-2.37%,
O=C1CN=C(c2ccccc2)c2cc(Cl)ccc2N1CC1CC1,-11.5%,
CC(C)Nc1ccc(Nc2ccccc2)cc1,,10 µM (active)
CC12NC(Cc3ccccc31)c1ccccc12 (stereo unspecified),-18.2%,
c1ccc2cc(CC3=NCCN3)ccc2c1,7.8%,
CCCN1CCCC2Cc3[nH]ncc3CC21 (stereo unspecified),6%,
Oc1cc(Cl)c(Cl)cc1Cl,-1.44%,

# Tested on: PC15
# Assay: as above
# Conditions: P. falciparum in erythrocytes, SYBR Green DNA, 72 h; series mostly up to 28.7 µM; activity, negative = inhibition: at the top concentration
# How it was run: as §1
Structure (SMILES),"activity, negative = inhibition",Potency
O=[N+]([O-])c1ccccc1,5.97%,
O=C1CC[C@@]2(O)C3Cc4ccc(O)c5c4C2(CCN3CC2CC2)[C@H]1O5 (stereo partly specified),3.38%,
O=C/C=C/c1ccccc1,5.35%,
CCNC(C)Cc1cccc(C(F)(F)F)c1 (stereo unspecified),3.02%,
CCOP(=O)(OCC)O/C(=C/Cl)c1ccc(Cl)cc1Cl,-4.27%,
c1csc(C2(N3CCCCC3)CCCCC2)c1,2.62%,
CCN(CC)C(=O)/C(Cl)=C(\C)OP(=O)(OC)OC,0.286%,
CCC1(CC)C(=O)NC(=O)N(C)C1=O,-2.64%,
CCC1C(C)=NN=C(c2ccc(OC)c(OC)c2)c2cc(OC)c(OC)cc21 (stereo unspecified),-14%,
N#CC(C#N)=Cc1cc(O)c(O)c(O)c1,,6.31 µM (active)
C=CCC1(C(C)CCC)C(=O)N=C(S)NC1=O (stereo unspecified),2.58%,
Oc1cccc[c]1[Hg][Cl],,10 µM (active)
C[C@H]1CCC[C@H](O)CCCCCc2cc(O)cc(O)c2C(=O)O1,-6.03%,
ClC1C(Cl)C(Cl)C(Cl)C(Cl)C1Cl (stereo unspecified),1.78%,
CCCCCCCCCC(=O)O[C@H]1CC[C@H]2[C@@H]3CCC4=CC(=O)CC[C@]4(C)[C@H]3CC[C@]12C,14.7%,
CCC1(c2ccccc2)C(=O)NC(=O)N(C(=O)c2ccccc2)C1=O (stereo unspecified),4.86%,
COc1ccc2c(c1OC)C(=O)OC2C1c2cc3c(cc2CCN1C)OCO3 (stereo unspecified),-2.9%,
C=CCN=C=S,11.4%,
CCOc1ccc2c3c1O[C@H]1[C@@H](O)C=C[C@H]4[C@@H](C2)N(C)CC[C@@]341,-7.3%,
O=C1CN=C(c2ccccc2)c2cc(Cl)ccc2N1CC1CC1,-1.48%,
CNC(=O)Oc1ccccc1C(=O)Nc1ccccc1,-21.1%,
CC12NC(Cc3ccccc31)c1ccccc12 (stereo unspecified),-15.4%,
c1ccc2cc(CC3=NCCN3)ccc2c1,-2.54%,
CCCN1CCCC2Cc3[nH]ncc3CC21 (stereo unspecified),1.97%,
Oc1cc(Cl)c(Cl)cc1Cl,-6.31%,
CN1CCCC(=C(c2cccs2)c2cccs2)C1,-28.2%,
CN1[C@@H]2CC[C@H]1CC(OC1c3ccccc3CCc3ccccc31)C2 (stereo partly specified),-29.9% [at 12.8 µM],
